# From PubChem BioAssay (Tox21)
# Several values for one entry are separate records, joined by “and”; a condition that tells them apart may be missing. Equal entries are not always repeated. Results filed as inconclusive are left out. Entries that show only a call come without a potency. Values without a mark were called inactive. Activity calls are given as the source filed them. The call rests on the fitted dose curve.
# Experiment: qHTS assay to identify small molecule antagonists of the sonic hedgehog signaling (Shh) pathway (AID 1259369); further: nearly all actives have a fitted effect of over 45% in size
# Conditions: NIH/3T3 Gli1-Luc reporter, Shh antagonist, luminescence 24 h; series mostly up to 42.5 µM
# Text: U.S. Tox21 Program National Center for Advancing Translational Sciences [NCATS] NIH Chemical Genomics Center [NCGC] U.S. Environmental Protection Agency [EPA] National Institutes of Environmental Health Sciences [NIEHS] National Toxicology Program [NTP] U.S. Food and Drug Administration [FDA] Tox21 Assay Overview: The sonic hedgehog (Shh) pathway is essential for normal embryonic development. Dysregulation of the Shh pathway can cause severe developmental defects in organs. Therefore chemicals that interfere with the pathway are potential developmental toxicants. A cell line designated 3T3Gli1-Luc (DMB/OARSA/CFSAN/FDA, Laurel, MD), a NIH/3T3 derived clone containing stably integrated Gli1-Luc reporter is used to detect chemical interference of the Shh pathway, by changes in the expression of the firefly Luc gene under the control of the Gli1 transcriptional response element. This cell line was used to screen Tox21 libraries for identifying and prioritizing the potential developmental toxicants that interfere Shh pathway. Conditioned medium-stimulated mode was used to screen for chemicals inhibiting Shh signaling.
# Tox21 Assay Protocol Summary: 3T3 Gli1-Luc cells were dispensed at 2,000 per well in 5uL of culture medium into white solid bottom 1536-well plates (Greiner Bio-One, Monroe, NC) using a Multidrop Combi (Thermo Scientific, Waltham, MA) dispenser. The assay plates were incubated at 37 C and 5% CO2 for 4hr, and then 23nL of compounds dissolved in DMSO and positive control were transferred using a Pintool station (Wako, San Diego, CA). The compound transfer was followed by the addition of 1ul conditioned medium or assay buffer using two separate tips of Flying Reagent Dispenser (FRD, Aurora Discovery, San Diego, CA). The assay plates were incubated at 37C and 5% CO2 for 24hr. For luciferase read, 4uL of Amplite Luciferase reporter gene assay reagent (AAT Bioquest, Inc. Sunnyvale, CA) was added to each well of the assay plates using FRD and incubated at room temperature for 30min. The luminescence signal was measured using a ViewLux plate reader (Perkin Elmer, Shelton, CT).
# Potency means the concentration at half of the fitted maximal effect.
SMILES,Potency,"activity change, negative = inhibition"
N[C@H](C(=O)O)c1ccc(O)cc1,inactive,–
COC(=O)c1ccc(C)cc1C1=NC(C)(C(C)C)C(=O)N1 (stereo not given),inactive,–
CCOC(C)(C)C,inactive,–
O=C(O)CN(CCOCCOCCN(CC(=O)O)CC(=O)O)CC(=O)O,–,23.6% [at 0.349 µM]
O=C(O)Cc1ccc(CCNS(=O)(=O)c2ccc(Cl)cc2)cc1,inactive,–
O=Cc1cccc([N+](=O)[O-])c1,inactive,–
OC[C@]1(O)OC[C@@H](O)[C@H](O)[C@@H]1O,inactive,–
COc1nc(N)nc2c1ncn2[C@@H]1O[C@H](CO)[C@@H](O)[C@@H]1O,inactive,–
CCCCC/C=C\CCC=O,inactive,–
CC(C)(C)NCCNC(C)(C)C,inactive,–
O=c1cc(CO)occ1O,inactive,–
CC1(C)CO[C@@H](CC(=O)O)CN1,inactive,–
FC(F)OC(Cl)C(F)(F)F (stereo not given),inactive,–
O=C(O)CCCc1ccccc1,inactive,–
NC(=O)c1cn(Cc2c(F)cccc2F)nn1,inactive,–
NS(=O)(=O)c1cc(C(=O)NN2C[C@H]3[C@H]4CCC(C4)[C@H]3C2)ccc1Cl,inactive,–
CC/C=C\CCOC(C)=O,inactive,–
COc1ccc2c(c1)c(CC(=O)OCC(=O)O)c(C)n2C(=O)c1ccc(Cl)cc1,inactive,–
CN(C(=O)c1c(O)c2ccccc2n(C)c1=O)c1ccccc1,inactive,–
NS(=O)(=O)c1cc(C(=O)O)cc(N2CCCC2)c1Oc1ccccc1,inactive,–

SMILES,Potency,"activity change, negative = inhibition"
COC(=O)C1=C(C)NC(C)=C(C(=O)OC)C1c1ccccc1[N+](=O)[O-],6.12 µM (active) and 6.68 µM (active),–
CC(=O)OC/C=C(\C)CC/C=C(\C)CCC=C(C)C,inactive,–
COc1cc(C(=O)N2CCCCCCC2)cc(OC)c1OC,inactive,–
CC1(C)C(O)C(C)(C)C1O (stereo not given),inactive,–
CCn1ccnc1CC1COc2ccccc2O1 (stereo not given),inactive,–
CCN1CCC[C@H]1CNC(=O)c1c(O)c(Cl)cc(Cl)c1OC,inactive,–
CCC(C)S (stereo not given),–,17.6% [at 3.27 µM]
CCN(Cc1ccncc1)C(=O)C(CO)c1ccccc1 (stereo not given),inactive,–
NS(=O)(=O)c1ccccc1Cl,inactive,–
CN1CC(=O)NC1=N,inactive,–
C[C@H]1C[C@@H](O)CC(C)(C)C1,inactive,–
O=C(c1ccccc1)C1CCCCC1,inactive,–
COC(=O)CCSCCC(=O)OC,inactive,–
CC(C)CCCC(C)N (stereo not given),inactive,–
COC(C)(C)CCCC(C)CC=O (stereo not given),inactive,–
CO[C@]12C[C@@H](COC(=O)c3cncc(Br)c3)CN(C)[C@@H]1Cc1cn(C)c3cccc2c13,inactive,–
CN(C)CCCN1c2ccccc2CCc2ccc(Cl)cc21,15.4 µM (active) and 11.9 µM (active),–
CC(C)c1cc2c(cc1S(=O)(=O)O)[C@@]1(C)CCC[C@@](C)(C(=O)O)[C@@H]1CC2,inactive,–
O=C1OC(=O)C2CCCCC12 (stereo not given),inactive,–
CC(C)CNCC(C)C,inactive,–
